For test [1], the system named is HIV-1 integrase (multimerization). The test is described as follows: stimulation of HIV-1 integrase oligomerization – biochemical, TR-FRET, counter-screen for LEDGF/p75 integration inhibitor project (AID 1053131; in the data active = activation above about 8.9%). The following applies: TR-FRET HIV-1 integrase multimerization, at 7.7 µM, hits give high values. (In general: In TR-FRET formats the signal depends on donor and acceptor labels being close together.)

The nature of test [2]: compounds disturbing TR-FRET signal readout – biochemical, HIV-1 IN multimerization, artefact control for LEDGF/p75-dependent integration inhibitor project, confirmation (AID 1053135).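 Also: 0% = integrase with antibodies and DMSO and 100% = antibodies without integrase.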 The following applies: TR-FRET optical interference counterscreen, at 7.7 µM, hits give high values.
Test [3] deals with HIV-1 integrase / human LEDGF/p75 complex. The test is described as follows: blockers of LEDGF/p75-dependent integrase activity – biochemical, TR-FRET, confirmation (AID 1053136; in the data active = inhibition above about 14%). The following applies: TR-FRET LEDGF/p75-dependent HIV-1 integration, at 3.7 µM, hits give high values.
Test [4] concerns the target Protein phosphatase methylesterase 1 (Homo sapiens) (UniProt Q9Y570). In words: human PME-1 methylesterase inhibition confirmation – biochemical, fluorescence polarization, FP-Rh probe, triplicate (AID 2171;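 active = inhibition above the hit cutoff set in the earlier primary screen, cut at about 27% in these data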;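 also: 0% = enzyme with DMSO and 100% = wells lacking PME-1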). The following applies: recombinant PME-1, FP-Rh probe fluorescence polarization; at 5.9 µM; hits give high values.
The target of test [5] is Glutathione S-transferase omega-1 (Homo sapiens) (UniProt P78417). In words: recombinant GSTO1 blockers, retest – biochemical, fluorescence polarization, triplicate, counter-screen for RBBP9 inhibitor project, confirmation (AID 2176;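 active = inhibition above the primary screen's cutoff, its mean inhibition plus 3 SD, cut at about 35% in these data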;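 also: loss of polarization as inhibitors block binding of rhodamine sulfonate ester activity probe; 0% = GSTO1 with DMSO and 100% = wells lacking GSTO1 enzyme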). The following applies: recombinant GSTO1, probe fluorescence polarization; at 5.96 µM; hits give high values.
Glutathione S-transferase omega-1 (Homo sapiens), sequence (P78417 whole entry, looked up): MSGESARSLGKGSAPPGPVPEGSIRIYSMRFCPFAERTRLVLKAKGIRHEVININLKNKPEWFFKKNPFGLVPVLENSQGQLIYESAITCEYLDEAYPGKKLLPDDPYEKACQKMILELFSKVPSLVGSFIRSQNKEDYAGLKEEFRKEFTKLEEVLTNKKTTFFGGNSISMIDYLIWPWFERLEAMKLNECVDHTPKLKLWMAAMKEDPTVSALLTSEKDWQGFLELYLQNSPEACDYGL
Test [6] addresses Protein-arginine deiminase type-4 (Homo sapiens) (UniProt Q9UM07). In words: protein arginine deiminase 4 blockade, retest – biochemical, fluorescence polarization, confirmation (AID 488796;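 active = mean inhibition across replicates above the hit cutoff set by the earlier primary screen, cut at about 15% in these data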;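 also: inhibitors block active-site labeling by the probe so polarization falls; 0% = PAD4 with probe and DMSO and 100% = probe without PAD4 enzyme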). The following applies: recombinant PAD4, RCA probe fluorescence polarization; at 6.36 µM; hits give high values. Background: Fluorescence polarisation rises when a labelled molecule tumbles more slowly, as on binding a larger partner.

Test [7] deals with Peroxisome proliferator-activated receptor gamma (Homo sapiens) (UniProt P37231). In words: retested PPARg-SRC-2 recruitment enhancers – biochemical, HTS, confirmation (AID 1297; in the data active = activation above about 22%;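 also: 0% = vehicle alone and 100% = reference agonist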). The note with it: biochemical SRC-2 recruitment by PPARgamma; at 8 µM; hits give high values.
Peroxisome proliferator-activated receptor gamma (Homo sapiens), sequence (P37231 whole entry, looked up): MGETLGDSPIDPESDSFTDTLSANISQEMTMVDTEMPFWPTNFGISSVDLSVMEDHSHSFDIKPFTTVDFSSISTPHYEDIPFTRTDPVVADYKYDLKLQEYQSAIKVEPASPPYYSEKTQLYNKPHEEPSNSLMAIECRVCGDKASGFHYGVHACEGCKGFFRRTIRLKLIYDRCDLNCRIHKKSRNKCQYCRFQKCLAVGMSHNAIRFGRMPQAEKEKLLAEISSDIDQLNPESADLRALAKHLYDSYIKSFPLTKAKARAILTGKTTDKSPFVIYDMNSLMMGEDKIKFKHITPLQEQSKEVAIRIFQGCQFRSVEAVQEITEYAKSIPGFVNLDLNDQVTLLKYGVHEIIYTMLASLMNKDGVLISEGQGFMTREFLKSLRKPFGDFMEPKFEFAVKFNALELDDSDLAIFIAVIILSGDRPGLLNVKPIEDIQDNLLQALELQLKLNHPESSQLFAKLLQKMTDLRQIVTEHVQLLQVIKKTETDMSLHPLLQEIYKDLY
Test [8] shares this target. In words: retest of SRC-1 recruitment enhancers for PPARgamma – biochemical, confirmation (AID 1300; in the data active = activation above about 20%;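 also: 0% = vehicle wells and 100% = reference agonist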). The note with it: PPARgamma–SRC-1 coactivator recruitment biochemical assay; at 8 µM; hits give high values.
Test [9] deals with Peroxisome proliferator-activated receptor gamma (Homo sapiens) + Nuclear receptor coactivator 3 (Homo sapiens) (UniProt P37231+Q9Y6Q9). In words: agonists promoting SRC-3 binding to PPARgamma – biochemical, confirmation (AID 1301; in the data active = activation above about 24%;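 also: 0% = vehicle wells and 100% = reference agonist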). The following applies: biochemical PPARgamma-SRC-3 coactivator recruitment, agonist mode; at 8 µM; hits give high values.
Peroxisome proliferator-activated receptor gamma (Homo sapiens) + Nuclear receptor coactivator 3 (Homo sapiens), sequence (P37231 whole entry, looked up): as above
Peroxisome proliferator-activated receptor gamma (Homo sapiens) + Nuclear receptor coactivator 3 (Homo sapiens), sequence (Q9Y6Q9 whole entry, looked up): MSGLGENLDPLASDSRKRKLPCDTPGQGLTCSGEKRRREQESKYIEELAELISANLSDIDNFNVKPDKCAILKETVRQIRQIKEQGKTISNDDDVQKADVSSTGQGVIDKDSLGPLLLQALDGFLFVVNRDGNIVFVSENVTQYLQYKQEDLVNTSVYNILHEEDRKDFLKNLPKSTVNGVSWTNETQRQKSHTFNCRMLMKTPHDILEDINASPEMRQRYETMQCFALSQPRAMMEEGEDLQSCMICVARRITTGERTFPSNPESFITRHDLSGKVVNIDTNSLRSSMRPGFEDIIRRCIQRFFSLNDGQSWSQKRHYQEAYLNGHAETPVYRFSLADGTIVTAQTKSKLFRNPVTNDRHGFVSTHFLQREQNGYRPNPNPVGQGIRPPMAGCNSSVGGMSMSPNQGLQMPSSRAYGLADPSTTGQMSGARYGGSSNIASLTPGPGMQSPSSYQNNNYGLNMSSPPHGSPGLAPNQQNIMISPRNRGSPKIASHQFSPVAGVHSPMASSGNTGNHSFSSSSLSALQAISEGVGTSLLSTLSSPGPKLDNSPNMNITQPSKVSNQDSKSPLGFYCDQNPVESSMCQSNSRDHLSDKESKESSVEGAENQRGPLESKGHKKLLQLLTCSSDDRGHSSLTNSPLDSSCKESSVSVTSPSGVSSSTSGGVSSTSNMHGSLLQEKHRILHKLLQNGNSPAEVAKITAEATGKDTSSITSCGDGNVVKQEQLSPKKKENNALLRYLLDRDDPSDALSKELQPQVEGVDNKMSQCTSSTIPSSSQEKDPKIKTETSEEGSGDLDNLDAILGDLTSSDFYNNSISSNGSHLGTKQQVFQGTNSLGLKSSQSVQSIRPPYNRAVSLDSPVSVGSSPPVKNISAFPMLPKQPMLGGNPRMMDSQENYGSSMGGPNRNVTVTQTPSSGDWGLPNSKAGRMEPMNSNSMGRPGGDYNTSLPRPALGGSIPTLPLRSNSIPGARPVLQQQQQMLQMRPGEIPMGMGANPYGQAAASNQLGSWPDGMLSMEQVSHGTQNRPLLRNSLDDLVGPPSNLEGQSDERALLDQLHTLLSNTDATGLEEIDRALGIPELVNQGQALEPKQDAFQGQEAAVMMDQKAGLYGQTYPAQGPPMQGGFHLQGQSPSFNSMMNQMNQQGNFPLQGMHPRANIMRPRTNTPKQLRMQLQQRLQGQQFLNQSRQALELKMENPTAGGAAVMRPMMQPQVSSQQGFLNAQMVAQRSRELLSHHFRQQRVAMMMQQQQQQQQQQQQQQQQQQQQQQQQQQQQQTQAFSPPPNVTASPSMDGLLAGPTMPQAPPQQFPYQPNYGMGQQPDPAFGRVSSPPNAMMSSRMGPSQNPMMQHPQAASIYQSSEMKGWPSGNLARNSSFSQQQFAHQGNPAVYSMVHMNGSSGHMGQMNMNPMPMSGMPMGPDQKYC
Test [10] deals with Platelet-activating factor acetylhydrolase (Homo sapiens) (UniProt Q13093). The test is described as follows: inhibition of plasma PAF acetylhydrolase – biochemical, fluorescence polarization, human, confirmation (AID 463230;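 active = mean inhibition of the triplicate above the hit cutoff set for the earlier primary screen, cut at about 25% in these data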;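 also: 0% = enzyme with DMSO and 100% = wells lacking pPAFAH enzyme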). The following applies: recombinant pPAFAH, FP-Rh probe fluorescence polarization; at 3.39 µM; hits give high values.
Platelet-activating factor acetylhydrolase (Homo sapiens), sequence (Q13093 whole entry, looked up): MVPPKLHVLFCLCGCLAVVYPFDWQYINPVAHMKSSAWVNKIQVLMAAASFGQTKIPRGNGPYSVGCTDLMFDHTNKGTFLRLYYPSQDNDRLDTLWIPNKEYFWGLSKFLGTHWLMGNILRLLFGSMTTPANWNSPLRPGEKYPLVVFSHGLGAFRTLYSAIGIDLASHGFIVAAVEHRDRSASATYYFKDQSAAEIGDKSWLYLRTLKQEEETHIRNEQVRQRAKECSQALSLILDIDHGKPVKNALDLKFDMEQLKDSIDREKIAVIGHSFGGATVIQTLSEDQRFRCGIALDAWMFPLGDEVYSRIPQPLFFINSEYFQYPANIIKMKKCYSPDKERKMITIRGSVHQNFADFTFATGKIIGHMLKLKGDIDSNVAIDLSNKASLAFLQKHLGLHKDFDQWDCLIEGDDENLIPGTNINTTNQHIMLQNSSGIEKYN
In test [11] the target is Serine protease HTRA1 (Homo sapiens) (UniProt Q92743). The test is described as follows: confirming inhibition of human HTRA1 – biochemical, fluorescence polarization, confirmation (AID 540248;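 active = mean inhibition over three repeats above a set limit taken from the earlier primary screen, cut at about 37% in these data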;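 also: 0% = HTRA1 with DMSO and 100% = wells lacking HTRA1; inhibitors block probe binding so polarization drops and inhibition rises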). The note with it: recombinant HTRA1, FP-rhodamine activity-based probe, at 5.96 µM, hits give high values.
Test [12] in a line: BSA probe fluorescence interference – biochemical, TAMRA-labeled BSA, counter-screen for TCR-CD3 interaction inhibitor project (AID 652035; in the data active = inhibition above about 23%;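 also: 0% = buffer low control and 100% = reference high control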). The note with it: TAMRA-labeled BSA probe fluorescence counterscreen; at 9.4 µM; hits give high values.
Test [13] deals with T-cell receptor (TCR)-CD3 interaction, human. In words: blockers of TCR binding to CD3 – biochemical, fluorescence, TAMRA-labeled TCR probe, confirmation (AID 652036; in the data active = inhibition above about 19%). The note with it: TAMRA-labeled TCR probe fluorescence binding assay; at 9.4 µM; hits give high values.
Test [14] addresses (Lyso)-N-acylphosphatidylethanolamine lipase (Mus musculus) (UniProt Q8VD66). The test is described as follows: mouse ABHD4 hydrolase blockers, triplicate – biochemical, fluorescence polarization, confirmation (AID 720658;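 active = mean inhibition across replicates above the hit cutoff set in the primary screen, cut at about 30% in these data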;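 also: 0% = wild-type ABHD4 with DMSO and 100% = catalytically dead S159A mutant with DMSO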). The following applies: purified mABHD4, FP-Rh probe fluorescence polarization; at 8.92 µM; hits give high values.
The nature of test [15]: suppression of KLF5 promoter-driven luciferase – DLD-1 cells, luminescence, confirmation (AID 1834;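 active = inhibition above a set limit taken from the earlier primary screen, cut at about 63% in these data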;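 also: 0% = DMSO wells and 100% = LY294002 at 200 µM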). The following applies: DLD-1 KLF5 promoter firefly luciferase reporter, at 4 µM, hits give high values. (In a reporter assay the amount or activity of a reporter protein is the signal.)
A short description of test [16]: IEC-6 intestinal cell killing – luminescence, triplicate, cytotoxicity control for KLF5 inhibitor project (AID 1905; in the data active = inhibition above about 23%;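 also: cells exposed to compounds for 48 hours before viability read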). The following applies: IEC-6 rat intestinal cells, viability luminescence; at 4 µM; hits give high values.
The nature of test [17]: reduced OD of T4-infected AddAB+ E. coli – absorbance, E. coli V3065, T4 phage, triplicate, AddAB inhibitor project, confirmation (AID 488942;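 active = mean inhibition above a set limit taken from the earlier primary screen, cut at about 13% in these data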;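 also: higher means less bacterial growth since AddAB block lets phage replicate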). The note with it: E. coli V3065 expressing H. pylori AddAB, at 11.9 µM, hits give high values, T4 phage with gene 2 nonsense mutations.
A short description of test [18]: reduced OD of phage-infected RecBCD+ V66 E. coli – absorbance, mutant T4 phage, counter-screen for AddAB inhibitor project (AID 488955;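 active = mean inhibition above the mean of solvent-only control wells plus 3 SD, cut at about 4% in these data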;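 also: optical density read after an 18 h incubation at 37 °C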). The following applies: OD growth, at 11.9 µM, hits give high values.
The nature of test [19]: bacterial growth inhibitors – absorbance, counter-screen for AddAB inhibitor project, confirmation (AID 488956; in the data active = inhibition above about 25%). The following applies: bacterial viability, absorbance (AddAB counterscreen); at 11.9 µM; hits give high values.
Test [20] is described as follows: reduced OD of V66 E. coli with T4 gene 2 phage – absorbance, RecBCD inhibitor project, confirmation (AID 651982;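 active = mean inhibition over triplicates exceeding the hit threshold derived in the original primary screen, cut at about 11% in these data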). The note with it: E. coli V66 + T4 2- phage, growth OD; at 11.9 µM; hits give high values.
Test [21] can be described thus: bacterial growth inhibition – absorbance, high throughput, counter-screen for RecBCD inhibitor project (AID 651983; in the data active = inhibition above about 20%;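 also: E. coli strain V66 grown with compound alone and no phage infection; 0% = bacteria with DMSO vehicle only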). The note with it: E. coli viability, absorbance (OD) growth; at 11.9 µM; hits give high values.
A short description of test [22]: reduced optical density, T4-challenged addAB+ bacteria – absorbance, E. coli V3065, T4 phage, counter-screen for RecBCD inhibitor project, confirmation (AID 651984;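 active = mean inhibition above the solvent-only control wells' mean plus 3 SD, cut at about 22% in these data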;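 also: higher means less bacterial growth from phage killing when AddAB is blocked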). The following applies: E. coli expressing H. pylori AddAB + T4 phage, OD growth; at 11.9 µM; hits give high values; gene 2 mutant T4, recBCD-deleted host.
Test [23] deals with Bcl-2-like protein 1 (Homo sapiens) (UniProt Q07817). The test is described as follows: Bcl-xL BH3-peptide displacement, hit confirmation – biochemical, fluorescence polarization, counter-screen for MCL1 inhibitor project (AID 2166;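 active = inhibition above a cutoff equal to the mean inhibition of all tested compounds plus 3 SD, cut at about 30% in these data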). The following applies: GST-Bcl-xL / FITC-Bim BH3 peptide FP binding; at 10.9 µM; hits give high values.
Test [24] has as its target Induced myeloid leukemia cell differentiation protein Mcl-1 (Homo sapiens) (UniProt Q07820). The test is described as follows: MCL1-BIM peptide interaction disruptors – biochemical, fluorescence polarization, triplicate, confirmation (AID 2168;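 active = inhibition above the average of all tested compounds plus 3 SD, cut at about 40% in these data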;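 also: 0% = DMSO wells and 100% = unlabeled Bim-BH3 control peptide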). The note with it: GST-MCL1 / FITC-Bim-BH3 fluorescence polarization; at 10.9 µM; hits give high values.
The test system of test [25] is Fam108b (Abhd17b) serine hydrolase [Mus musculus]. The test is described as follows: inhibition of Fam108b (Abhd17b) hydrolase – biochemical, fluorescence polarization, triplicate, counter-screen for RBBP9 inhibitor project, confirmation (AID 1978;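 active = inhibition above a limit from the primary screen, the mean over all compounds plus 3 SD, cut at about 19% in these data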;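 also: 0% = median of active Fam108b wells and 100% = catalytically dead S170A mutant; inhibitors free the probe so polarization falls as inhibition rises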). The following applies: recombinant Fam108b, FP-Rh probe fluorescence polarization; at 9.51 µM; hits give high values.

The text below walks through data of PubChem BioAssay.

Unmarked numbers belong to inactive results. This is one part of the list. The source made the active and inactive calls.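 The calls were made as follows, unless noted: active = inhibition above the mean over all tested compounds plus 3 SD, which no compound reached; inactive = the rest.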

Protein-arginine deiminase type-4 (Homo sapiens), sequence (Q9UM07 whole entry, looked up): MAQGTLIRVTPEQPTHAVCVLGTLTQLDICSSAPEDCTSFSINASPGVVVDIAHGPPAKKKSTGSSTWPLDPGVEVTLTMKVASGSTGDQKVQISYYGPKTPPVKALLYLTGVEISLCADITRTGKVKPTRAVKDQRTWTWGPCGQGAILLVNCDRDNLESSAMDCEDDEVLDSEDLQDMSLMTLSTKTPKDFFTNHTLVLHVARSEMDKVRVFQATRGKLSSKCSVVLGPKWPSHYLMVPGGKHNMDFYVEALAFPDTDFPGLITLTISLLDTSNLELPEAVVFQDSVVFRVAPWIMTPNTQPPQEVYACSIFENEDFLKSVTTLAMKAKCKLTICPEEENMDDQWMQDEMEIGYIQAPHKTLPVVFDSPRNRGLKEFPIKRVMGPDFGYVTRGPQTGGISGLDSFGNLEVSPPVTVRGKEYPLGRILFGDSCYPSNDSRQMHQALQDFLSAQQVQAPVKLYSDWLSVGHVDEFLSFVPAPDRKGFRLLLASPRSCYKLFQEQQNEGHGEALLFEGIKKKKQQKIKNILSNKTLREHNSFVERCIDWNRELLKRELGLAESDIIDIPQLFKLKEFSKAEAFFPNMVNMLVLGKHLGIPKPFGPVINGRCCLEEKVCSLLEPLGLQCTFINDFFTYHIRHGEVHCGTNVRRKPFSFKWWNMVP
(Lyso)-N-acylphosphatidylethanolamine lipase (Mus musculus), sequence (Q8VD66 whole entry, looked up): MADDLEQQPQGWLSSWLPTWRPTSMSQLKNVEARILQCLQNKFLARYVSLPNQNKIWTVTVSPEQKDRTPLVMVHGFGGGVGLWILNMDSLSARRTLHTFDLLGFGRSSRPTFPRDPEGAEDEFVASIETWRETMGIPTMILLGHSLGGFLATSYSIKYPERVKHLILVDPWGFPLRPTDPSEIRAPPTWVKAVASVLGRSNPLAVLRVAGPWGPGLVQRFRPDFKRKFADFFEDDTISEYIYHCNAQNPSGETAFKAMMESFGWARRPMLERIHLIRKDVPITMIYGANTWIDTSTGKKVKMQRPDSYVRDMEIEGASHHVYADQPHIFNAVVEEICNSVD
Protein phosphatase methylesterase 1 (Homo sapiens), sequence (Q9Y570 whole entry, looked up): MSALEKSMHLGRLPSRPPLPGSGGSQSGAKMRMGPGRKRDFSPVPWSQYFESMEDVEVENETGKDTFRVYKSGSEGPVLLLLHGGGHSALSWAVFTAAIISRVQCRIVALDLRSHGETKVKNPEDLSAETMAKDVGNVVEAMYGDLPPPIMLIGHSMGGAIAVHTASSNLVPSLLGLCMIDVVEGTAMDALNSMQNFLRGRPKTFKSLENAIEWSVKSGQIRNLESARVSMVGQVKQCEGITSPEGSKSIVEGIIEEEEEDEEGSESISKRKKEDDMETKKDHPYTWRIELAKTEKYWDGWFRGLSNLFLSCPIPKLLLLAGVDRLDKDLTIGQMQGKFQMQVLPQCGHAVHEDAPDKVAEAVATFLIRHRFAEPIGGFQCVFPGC
Induced myeloid leukemia cell differentiation protein Mcl-1 (Homo sapiens), sequence (Q07820 whole entry, looked up): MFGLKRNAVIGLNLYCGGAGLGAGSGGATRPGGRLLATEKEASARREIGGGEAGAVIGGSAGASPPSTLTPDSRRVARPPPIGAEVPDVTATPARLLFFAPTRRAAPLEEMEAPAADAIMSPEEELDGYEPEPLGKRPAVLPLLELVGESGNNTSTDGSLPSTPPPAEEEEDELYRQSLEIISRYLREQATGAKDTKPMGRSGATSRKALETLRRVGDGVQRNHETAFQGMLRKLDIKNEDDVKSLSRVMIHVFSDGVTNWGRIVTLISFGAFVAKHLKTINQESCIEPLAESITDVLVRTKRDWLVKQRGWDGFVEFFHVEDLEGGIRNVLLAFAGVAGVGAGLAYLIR

Turning to `O=C(Nc1nnc(-c2ccco2)o1)c1ccc(S(=O)(=O)N2CCOCC2)cc1`, the activation in [1] is 0.8%. In addition, the inhibition – broadly, the relative decrease from the control value, in per cent – in test [2] was -4.01%; in test [3], -5.04%.
For `COc1ccc(S(=O)(=O)N2CCCCC2)cc1C(=O)NC1CCS(=O)(=O)C1` (configuration not stated) the same measures were -2.17%, 10.9% and -3.25%.
Turning to `Cc1cc(C)c2nc(-c3ccco3)cc(C(=O)O)c2c1`, the activation in [1] was 2.58%. The inhibition is -12.9% in [2] and 63.6% (active) in test [3].
For `Oc1cc(O)c2c(c1)OC(c1ccc(O)c(O)c1)C(O)C2` (configuration not stated), the activation in test [1] was 10.4% (active). The inhibition was -52.5% in [2] and -0.79% in test [3].
For `O=C1OC(/C=C/c2ccccc2)=NC/1=C/c1ccco1` the same measures were -0.93%, 4.71% and -2.29%.
The like results for `CCN(CC)CCOc1ccc2c(c1)C(=NNC(=O)c1ccccn1)c1cc(OCCN(CC)CC)ccc1-2` were, in that order, 2.34%, -8.61% and 6.51%.
For `COc1ccc(NC(=O)C(NC(C)=O)C(=O)NCc2ccccc2Cl)cc1` (configuration not stated) the same measures were -0.36%, 1.86% and 2.33%.
`Cc1cc(=O)n2[nH]c(-c3sccc3-n3c(C)ccc3C)cc2n1`: the activation in test [1] was 4.52%. Besides, the values for the inhibition in [2] and in test [3] were -16.3% and 1.35%, respectively.
For `O=C(O)c1ccc(NN=CC2=C(N3CCOCC3)/C(=C/c3ccccc3)CC2)cc1` the same measures were 3.07%, -10.9% and 16.6% (active).
For `NC(=O)c1ccccc1NC(=O)c1ccccc1F` the same measures were 1.09%, -4.33% and -4.54%.
For `CC(=NCc1ccc2c(c1)OCO2)C1=C(O)c2ccccc2C1=O` the same measures were 0.56%, -2.08% and -0.38%.
For the molecule `Cc1cc2c(c(=O)n1Cc1ccco1)C(c1ccccc1)C(C#N)=C(N)O2` (configuration not stated), the activation in test [1] was 1.58%. Also, the inhibition in [2] is -5.7%; in test [3], -9.1%.
As to `CCOC(=O)c1ccc(Nc2cc3ccccc3c(=O)[nH]2)cc1`, the inhibition is 53.9% (active) in [4], 8.23% in [2] and 29.8% (active) in [3]. For the same molecule, the activation in test [1] is -1.62%.
Turning to `CC(C)Cn1c(N)c(C(=O)NCc2cccs2)c2nc3ccccc3nc21`, the inhibition was -4.29% in test [5], -13.3% in [2] and -3.17% in [3]. Also, the activation in test [1] was 3.66%.
As to `O=C(CN(C(=O)c1csnn1)c1cccc(Cl)c1)NC1CCCC1`, the activation in [1] was -0.52%. Further, the inhibition in [2] was 2.68%; in test [3], 3.72%.
For `C[C@H]([C@@H](O)[C@@H](O)[C@@H](C)C(C)(C)C)[C@H]1CC[C@H]2C3CC[C@H]4C[C@H](OS(=O)(=O)O)[C@@H](OS(=O)(=O)O)C[C@]4(C)[C@H]3CC[C@]12C` (some centres not stated) the same measures were -1.87%, 6.58% and 32.4% (active).
Turning to `O=S(=O)(Nc1ccc(O)c2ccccc12)c1ccc(OC(F)(F)F)cc1`, the inhibition in test [5] is 38.2% (active); in test [6], 15% (active); in test [2], -5.75%; in test [3] it was 8.79%. Besides, the activation in [1] was 1.57%.
As for `CN(C)/C=C/C(=O)c1cnc2sccn2c1=O`, the activation in test [1] was 0.96%. Also, the inhibition was -3.51% in [2] and 1.19% in test [3].
For the molecule `CN(C)c1ccc(N/C=C/C(=O)C(F)(F)F)cc1`, the activation in [7] is 21.7%; in test [8] it was 15.3%; in [9] it was 12.7%; in [1] it was 14.5% (active). Moreover, the inhibition in test [5] was 6.83%; in test [10], -0.71%; in test [6], 1.99%; in test [11] it was 5.14%; in [12], 0.92%; in test [13], 2.09%. Moreover, the inhibition in [14] is 2.7%; in test [2], -51.7%; in [3] it was 0%.
For `COc1ccc(S(=O)(=O)/N=C2\C=C(NS(=O)(=O)c3ccccc3)C(=O)c3ccccc32)cc1`, the inhibition was 72.9% (active) in test [5], 10% in test [2] and 5.95% in test [3]. The activation in [1] was -2.79%.
Regarding `Oc1cccc(/C=N/Nc2ccc(Cl)nn2)c1O`, the inhibition in [15] is 93.5% (active); in test [16] it was 0.35%; in [5], 7.85%; in test [10], 29.2% (active); in test [17], 42.9% (active); in test [18], 15.7% (active). The inhibition in test [19] is 20.9%; in test [20], 7.26%; in [21], 9.97%; in test [22], 26% (active); in test [2], -36.1%; in [3] it was 10.1%. The activation in [1] was 10.1% (active).
As to `CCOC(=O)c1ccc(NC(=O)CSc2ncccn2)cc1`, the activation in test [1] was -0.25%. The figures for the inhibition in [2] and in [3] were 1.28% and -6.96%, respectively.
For `CN(C(=O)COC(=O)c1cc(-c2ccco2)nc2ccccc12)C1CCS(=O)(=O)C1` (configuration not stated), the inhibition was 34.6% (active) in [23]; 95.6% (active) in test [24]; 38.5% (active) in test [5]; 3.94% in [12]; 28.1% (active) in test [13]; -121% in test [2]. The inhibition in [3] was 53.3% (active). The activation in [1] was 24.1% (active).
For the molecule `Cc1ccc(C(=O)N2CCCc3ccccc32)c(Cl)c1`, the activation in [1] is -0.4%. The inhibition in [2] is 2.02%; in test [3], 1.35%.
On to `Nc1ccc2nc3c(=O)[nH]c(=S)[nH]c3nc2c1`, for which the inhibition is 44.2% (active) in [25]; 62% (active) in test [5]; 32.2% (active) in test [10]; 45.3% (active) in [6]; 10.6% in test [12]; 120% (active) in test [13]. For the same molecule, the inhibition in test [14] was 53.5% (active); in test [2], -245%; in test [3], 83% (active). Moreover, the activation in test [1] was 48.6% (active).
